Measured values reported in ChEMBL document CHEMBL1961873, “Compounds: GSK PKIS; Assays: Nanosyn kinase panel” (2012).

molecular target: Tyrosine-protein kinase Lck (Homo sapiens) (UniProt P06239); conditions: at 0.1 µM
Sequence (P06239 2-509 limits assumed): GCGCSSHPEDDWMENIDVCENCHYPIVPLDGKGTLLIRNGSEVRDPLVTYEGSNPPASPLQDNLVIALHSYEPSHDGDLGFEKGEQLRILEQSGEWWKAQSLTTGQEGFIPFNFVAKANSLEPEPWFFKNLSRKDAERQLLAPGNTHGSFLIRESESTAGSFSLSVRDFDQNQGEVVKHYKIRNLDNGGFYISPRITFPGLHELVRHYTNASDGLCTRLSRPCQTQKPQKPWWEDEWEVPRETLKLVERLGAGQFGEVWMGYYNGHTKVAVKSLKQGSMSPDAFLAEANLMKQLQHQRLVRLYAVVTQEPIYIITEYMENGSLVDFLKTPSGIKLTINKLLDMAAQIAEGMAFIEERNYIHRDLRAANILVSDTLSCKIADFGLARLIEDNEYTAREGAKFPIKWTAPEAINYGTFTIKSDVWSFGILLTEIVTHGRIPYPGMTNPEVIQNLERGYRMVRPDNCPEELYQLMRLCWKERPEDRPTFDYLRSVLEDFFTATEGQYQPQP

Row | Compound | inhibition
1 | Nc1ncc(-c2cccc(S(N)(=O)=O)c2)c2scc(-c3ccc(F)c(Cl)c3)c12 | 12.9%
2 | Cc1ccc2c(-c3ccnc(Nc4ccccc4)n3)c(-c3ccc(F)cc3)nn2n1 | 15.8%
3 | CS(=O)(=O)CCNCc1ccc(-c2ccc3ncnc(Nc4ccc(OCc5ccccc5)c(C(F)(F)F)c4)c3c2)o1 | 3.56%
4 | NC(=O)c1sc(-n2cnc3ccc(C(F)(F)F)cc32)cc1OCc1ccccc1Br | -0.17%
5 | CCn1c(-c2nonc2N)nc2ccccc21 | 0.68%
6 | NS(=O)(=O)c1ccc(Nc2ncc(-c3ccccc3)o2)cc1 | 1.77%
7 | COc1ccc2[nH]c3c4[nH]c5ccc(OC)cc5c4c4c(c3c2c1)C(=O)NC4=O | 4.72%
8 | Nc1nc(-c2ccc(F)cc2)c(-c2ccc3ncccc3n2)s1 | 9.43%
9 | COc1ccc(CNC(=O)c2ccc(-c3cc(-c4nnc(C)o4)ccc3C)cc2)cc1 | 0.44%
10 | O=C(O[C@H]1CN[C@H](C#Cc2cc3ncnc(Nc4ccc(Cc5ccccc5)cc4)c3s2)C1)N1CCOCC1 | 2.19%
11 | N#Cc1c(NC(=O)CN2CCOCC2)sc2c1CCCC2 | 1.87%
12 | Cc1cccc(Nc2ncc(-c3ccccc3)o2)c1 | 3.23%
13 | O=C(Nc1n[nH]c2cc(-c3ccc(F)cc3)ccc12)C1CC1 | 1.9%
14 | COC(=O)c1sc(-n2cnc3cc(OC)c(OC)cc32)cc1OCc1ccccc1C(F)(F)F | 4.87%
15 | Cc1ccc(O)cc1Nc1ccnc2cc(-c3ccccn3)ccc12 | 33.6%
16 | CCc1nn2ncccc2c1-c1ccnc(NC2CC2)n1 | 2.82%
17 | CCn1cc(-c2ccnc3[nH]ccc23)c(-c2cccc(NC(=O)Nc3ccc(OCc4ccccc4)cc3)c2)n1 | 2.58%
18 | COc1cc2c(cc1Nc1nc(Nc3ccsc3C(N)=O)c3cc[nH]c3n1)N(C(=O)CN(C)C)CCC2(C)C | 0.99%

molecular target: Tyrosine-protein kinase Lck (Homo sapiens) (UniProt P06239); conditions: at 1 µM

Row | Compound | inhibition
19 | COc1ccc(-c2cc(-c3c[nH]nc3-c3ccccn3)ccn2)cc1 | 5.16%
20 | CCCN(CCS(C)(=O)=O)Cc1ccc(-c2ccc3ncnc(Nc4ccc(OCc5cccc(F)c5)c(Cl)c4)c3c2)o1 | 5.97%
21 | FC(F)(F)c1cccc(-c2nn3ncccc3c2-c2ccnc(Nc3ccc4c(c3)OCCO4)n2)c1 | 45.8%
22 | CCNC(=O)O[C@H]1CN[C@H](C#Cc2cc3ncnc(Nc4ccc(OCc5cccc(F)c5)c(Cl)c4)c3s2)C1 | 3.76%
23 | COC(=O)Nc1nc2ccc(S(=O)(=O)c3ccc(NC(=O)Nc4cc(C(F)(F)F)ccc4F)cc3)cc2[nH]1 | 3.94%
24 | CC(=O)Nc1cccc(C#Cc2cncnc2Nc2ccc(OCc3cccc(F)c3)c(Cl)c2)c1 | 3.76%
25 | CCOc1ccc2c(-c3ccnc(Nc4cccc(C(F)(F)F)c4)n3)cnn2n1 | 7.3%
26 | CC(=O)NCc1cccc(C#Cc2cncnc2Nc2ccc(OCc3cccc(F)c3)c(Cl)c2)c1 | 1.6%
27 | Cc1cccc2c1NC(=O)/C2=N\Nc1ccc(S(N)(=O)=O)cc1 | 2.95%
28 | COc1ccc(-c2nn3ncccc3c2-c2ccnc(Nc3ccc4c(c3)OCCO4)n2)cc1 | 66.8%
29 | Fc1ccc(-c2cc(-c3c[nH]nc3-c3ccccn3)ccn2)cc1 | 2.35%
30 | CCN(CC)S(=O)(=O)c1ccc(OC)c(Nc2ncc(-c3ccccc3)o2)c1 | 24.8%
31 | COc1cccc(-c2c[nH]c3c(N/N=C/c4ccncc4)ncnc23)c1 | 82%
32 | c1ccc(-c2nc3n(c2-c2ccc4c(c2)OCO4)CCC3)nc1 | 3.01%
33 | COc1cccc(-n2ncc3c(N/N=C/c4ccc(F)cc4)ncnc32)c1 | 45.5%
34 | Nc1ncc(-c2cccc(S(N)(=O)=O)c2)c2scc(-c3ccc(F)c(Cl)c3)c12 | 52.4%
35 | Cc1ccc2c(-c3ccnc(Nc4ccccc4)n3)c(-c3ccc(F)cc3)nn2n1 | 56.9%
36 | CS(=O)(=O)CCNCc1ccc(-c2ccc3ncnc(Nc4ccc(OCc5ccccc5)c(C(F)(F)F)c4)c3c2)o1 | 5.95%
37 | NC(=O)c1sc(-n2cnc3ccc(C(F)(F)F)cc32)cc1OCc1ccccc1Br | 1.85%
38 | CCn1c(-c2nonc2N)nc2ccccc21 | 3.03%
39 | NS(=O)(=O)c1ccc(Nc2ncc(-c3ccccc3)o2)cc1 | 6.21%
40 | COc1ccc2[nH]c3c4[nH]c5ccc(OC)cc5c4c4c(c3c2c1)C(=O)NC4=O | 21.1%
41 | Nc1nc(-c2ccc(F)cc2)c(-c2ccc3ncccc3n2)s1 | 16.7%
42 | COc1ccc(CNC(=O)c2ccc(-c3cc(-c4nnc(C)o4)ccc3C)cc2)cc1 | 3.44%
43 | O=C(O[C@H]1CN[C@H](C#Cc2cc3ncnc(Nc4ccc(Cc5ccccc5)cc4)c3s2)C1)N1CCOCC1 | 8.13%
